Source: PubChem BioAssay
The list is not random: actives were taken first. Their share in the collection is about 32%.
CYP2C9 inh = blockers of cytochrome P450 2C9 activity – biochemical, luminescence, ADME assay, primary screen. P11712. CYP2C9 Supersomes, luciferin-H conversion. inhibition, % at 5 µM. 20% of 96,000 active. AID 777, 2007;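 active means blocking of liver enzyme CYP2C9 beyond about 50% at 5 µM, limit read from the data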
Target sequence (P11712 whole entry, looked up): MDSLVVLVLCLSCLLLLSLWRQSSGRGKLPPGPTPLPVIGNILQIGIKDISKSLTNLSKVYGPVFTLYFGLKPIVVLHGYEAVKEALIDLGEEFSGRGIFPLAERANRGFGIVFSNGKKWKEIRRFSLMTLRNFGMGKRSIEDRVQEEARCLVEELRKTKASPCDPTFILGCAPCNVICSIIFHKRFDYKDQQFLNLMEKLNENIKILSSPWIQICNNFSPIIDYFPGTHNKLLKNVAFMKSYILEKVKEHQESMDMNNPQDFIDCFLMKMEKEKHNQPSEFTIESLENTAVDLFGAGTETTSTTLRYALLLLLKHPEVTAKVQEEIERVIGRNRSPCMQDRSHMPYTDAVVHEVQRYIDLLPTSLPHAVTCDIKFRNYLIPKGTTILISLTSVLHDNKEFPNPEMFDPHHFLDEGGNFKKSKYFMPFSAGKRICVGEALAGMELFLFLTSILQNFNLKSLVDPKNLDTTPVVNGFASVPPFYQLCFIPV
CYP2C19 inhib = blockers of cytochrome P450 2C19 activity – biochemical, luminescence, ADME assay, primary screen. CYP2C19 Supersomes, luciferin-H EGE luminescence, 30 min. P33261. AID 778, 2007. inhibition, % at 5 µM. 21% of 96,000 active;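 active means CYP2C19 inhibition above a set limit at 5 µM in the primary screen, cut at about 50% in these data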
CYP2C19 activ = human CYP2C19 activators, primary screen, biochemical, luminescence; recombinant CYP2C19, luciferin-H EGE luminescence; active compounds read high; 0 = fully inhibited enzyme, 1 = untreated enzyme; activation factor at 5 µM; 96,000 tested, under 10 active;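 active means activation factor of at least 2 at 5 µM in the primary screen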
CYP2C9 act = human CYP2C9 activators, primary screen, biochemical, luminescence; Cytochrome P450 2C9 (Homo sapiens), P11712; recombinant CYP2C9, luciferin-H conversion; active compounds read high; factor 1 = untreated enzyme, 0 = blocked; activation factor at 5 µM; 1.4% of 96,000 active; AID 1024, 2008;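 active means activation factor of 2 or more for CYP2C9 at a 5 µM dose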
PostGolgi ctrl = growth inhibition of yeast control strain, primary screen, counter-screen for post-Golgi transport modulator project. inhibition, % at 10 µM. efflux-deficient yeast background strain, growth absorbance A615, 16 h. 5% of 98,000 active
PostGolgi yeast = phenotypic screen on post-Golgi transport, primary screen. AID 739, 2007. 0.9% of 98,000 active. inhibition, % at 10 µM. post-Golgi transport phenotypic cell assay;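 further: yeast cells grown in 1536-well plates; yeast grown about 18 h at 30C before absorbance read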
Each line names hits and unclear results; the compound was inactive in the other large screens. Unless noted, no stated cut-off is given here; in the data, active means inhibition above about 30%; inactive means the rest.

COc1cc(NC(=O)C2CCCN(S(=O)(=O)c3cnc[nH]3)C2)cc(OC)c1 (stereo unspecified)	CYP2C9 inh 88
COc1cccc(-n2c(SCC(=O)O)nnc2-c2cccnc2)c1	none
O=C(CSc1nc2ccccc2o1)NCc1ccc2c(c1)OCO2	CYP2C9 inh 95.0, CYP2C19 inhib 100.4
COC(=O)c1ccc(CN(c2ccccn2)S(=O)(=O)c2ccccc2)cc1	CYP2C19 inhib 70
COc1ccc(Cl)cc1C(=O)Nc1ccccc1N1CCN(C(=O)C(C)C)CC1	CYP2C9 inh 68, CYP2C19 inhib 68, PostGolgi ctrl 54
Oc1ccc(Cl)cc1-c1cc(-c2cccc(Br)c2)n[nH]1	PostGolgi ctrl 54
COC(=O)c1sc(S(=O)(=O)NCc2cccs2)c(C(=O)OC)c1C	CYP2C9 inh 82, CYP2C19 inhib 89
O=C(O)CC1(c2ccccc2)C(=O)c2ccccc2C1=O	none (no result: PostGolgi ctrl, PostGolgi yeast)
CCN1CCCC1CNC(=O)Cn1cccc1C(=O)c1ccccc1C (stereo unspecified)	none
CC1(C)C(c2ccccc2)=NC(c2ccc(F)cc2)N1O (stereo unspecified)	none
CC(C)(C)N=C1SCC(C)(/C=N/O)S1 (stereo unspecified)	none
COc1ccc(NC(=O)N2CCC(c3ccccc3)C2)c(OC)c1 (stereo unspecified)	CYP2C19 inhib 85, CYP2C9 act 2.1
CC(C)CC(C(=O)OCC(=O)Nc1ncc(Cl)cc1Cl)N1C(=O)c2ccccc2C1=O (stereo unspecified)	none
Fc1ccc(NCc2nnc(SCc3nnc(-c4ccccc4)o3)n2Cc2ccccc2)cc1	CYP2C9 inh 68.5, CYP2C19 inhib 78.6, PostGolgi yeast 46.2
COc1ccc(NC(=O)c2cc3nc(-c4ccccc4)cc(-c4ccccc4)n3n2)c(OC)c1	CYP2C9 inh 77
CC(C)(C)C1CCc2c(sc(NC(=O)c3cc(C4CC4)on3)c2C#N)C1 (stereo unspecified)	CYP2C9 inh 72.7
COc1ccccc1CN(Cc1nc2ccccc2c(=O)[nH]1)C(=O)Nc1ccc(C)cc1	PostGolgi ctrl 31
O=C(CCC(=O)c1cccs1)NC(c1ccccc1)c1ccccc1	CYP2C9 inh 55, CYP2C19 inhib 74
CCOC(=O)C1CCN(C(=O)Cc2c(C(=O)O)n(CC)c3ccccc23)CC1	none
COc1ccc(NC(=O)CCOc2ccccc2)c(OC)c1	CYP2C19 inhib 73
CCOC(=O)C1CCN(C(=O)CNS(=O)(=O)c2cccs2)CC1	none
CCC1c2ccc(C)n2CCN1C(=O)Nc1ccc(F)cc1 (stereo unspecified)	none
CCOc1ccc(S(=O)(=O)Nc2ccccc2SC)cc1	CYP2C19 inhib 67
O=C(Nc1nc(-c2ccc3c(c2)OCO3)cs1)C1CC1	none
CCOC(=O)C1=C(C)Nc2ncnn2C1c1cccnc1 (stereo unspecified)	none
Cc1cc(C(=O)CSc2nnc(N)s2)c(C)n1-c1c(C)n(C)n(-c2ccccc2)c1=O	none
Oc1ccccc1-c1cc(-c2ccccc2Cl)[nH]n1	PostGolgi ctrl 74.5
O=C(NCc1ccc(Cl)cc1Cl)C(=O)N1CCCCC1	CYP2C9 act 3.8
COc1ccc(S(=O)(=O)N(Cc2nc3ccccc3c(=O)[nH]2)C2CCCC2)cc1	CYP2C9 inh 94, CYP2C19 inhib 85
Cc1cc(-n2c(C)cc(C(=O)CSc3ccc4c(c3)OCCO4)c2C)no1	CYP2C19 inhib 89
Cc1nnc(SCC(=O)Nc2sc3c(c2C#N)CCCC3)[nH]c1=O	CYP2C9 inh 79
Cc1occc1-c1nnc(SCC(=O)Nc2nccs2)n1CCc1ccccc1	none
Cc1ccc(CSCCNC(=O)c2ccc(N(C)S(=O)(=O)c3ccccc3)cc2)cc1	CYP2C9 inh 86
CCC(C)NCCCCOc1ccc(C)cc1[N+](=O)[O-] (stereo unspecified)	none
CCOC(=O)c1c(NC(=O)CCN2C(=O)c3ccccc3C2=O)sc(C(=O)OC(C)C)c1C	CYP2C9 inh 60.0
Clc1cccc(-c2nn3c(COc4ccccc4)nnc3s2)c1	none (no result: PostGolgi ctrl, PostGolgi yeast)
COc1ccc(OC)c(NC(=O)C23CCC(C)(C(=O)O2)C3(C)C)c1 (stereo unspecified)	CYP2C19 inhib 61, CYP2C9 act 2
CCc1nc(SCC(=O)Nc2c(C)nn(C)c2C)c2cnn(-c3ccccc3)c2n1	none
CC(=Nc1ccccc1)C1=C(O)COC1=O	none
COc1ccc(CN2CCN(c3ccccn3)CC2)c(OC)c1	none
CCCN(CC1CC1)C(=O)CSc1nnc(-c2cc(-c3cccs3)nc3ccccc23)o1	CYP2C9 inh 55.4
C/C(N)=C(/C#N)C(=O)COC(=O)c1ccncc1	CYP2C19 inhib 65
c1ccc(CCc2nn3c(Cc4ccccc4)nnc3s2)cc1	CYP2C9 inh 73, CYP2C19 inhib 80
CSc1ccc(C2C(C#N)=C(N)Oc3cc4c(cc32)OCO4)cc1 (stereo unspecified)	none
O=C(c1ccccc1)N1CCn2c(nc3ccccc32)C1	none (no result: PostGolgi ctrl, PostGolgi yeast)
CCc1nc2sc3c(c2c(=O)o1)CCCC3	none
Cc1noc(C)c1C(=O)OCC(=O)NCCc1ccc(Cl)cc1	none
CC(=O)c1cccc(Nc2nc(-c3cccc([N+](=O)[O-])c3)cs2)c1	CYP2C9 inh 57
CCOc1cc(/C=C2\C(=O)N(Cc3ccc(C)cc3)C(C)=C2C(=O)OC)ccc1O	CYP2C9 inh 83
CCOC(=O)C1CCN(c2nnc(N3CCCC3=O)s2)CC1	none
CCCCOc1ccc(C2C(=O)N(C3CCCCC3)CC(=O)N2CC2CCCO2)cc1 (stereo unspecified)	none
O=C(O)CCCC(=O)Nc1ccccc1C(=O)O	none
CCC(Sc1nc2cc3c(cc2c(=O)n1Cc1ccco1)OCO3)C(=O)Nc1ccccc1OC (stereo unspecified)	none
Cc1cccc(C)c1NC(=O)CSc1nnc(CCCCCNC(=O)OC(C)(C)C)o1	CYP2C9 inh 73, CYP2C19 inhib 50
COc1ccccc1OCc1nnc(SCC(=O)c2cc(Cl)ccc2OC)o1	CYP2C9 act 2.6, PostGolgi ctrl 32.0
CCCCCCSc1nc2c(c(=O)[nH]c(=O)n2C)n1C	none
Cc1ccc(NC(=O)C2CCCN(S(=O)(=O)c3cnc[nH]3)C2)cc1F (stereo unspecified)	CYP2C9 inh 87, CYP2C19 inhib 94
CC(C)(C)OC(=O)NCCc1nnc(S(=O)(=O)Cc2ccc(Cl)cc2Cl)o1	CYP2C9 inh 80, CYP2C19 inhib 77
CCSc1nc2c(c(=O)n1Cc1ccccc1)SC(C)C2 (stereo unspecified)	PostGolgi ctrl 33
